Assay results: PubChem BioAssay
Values joined by “and” are separate entries in the source; they are usually repeats but may differ in a detail not shown here. Equal entries are not always repeated. Active and inactive are the calls of the source.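 The calls were made as follows, unless noted: active = compound raises insulin release from rat beta cells at 5 mM glucose, no numeric limit stated; inactive = the rest.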

Assays:
[1] = compounds altering viability of human ES cells (AID 493140; call rule not given here;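 also: cells exposed to compounds for four days before counting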); settings: human embryonic stem cell survival screen; stronger effect = higher value
[2] = P. berghei load reduction in hepatocytes – cell-based, HepG2, luciferase luminescence, HepG2 viability, primary screen (AID 624349; in the data active = parasite load remaining mostly below about 12%, no sharp cut-off; inactive = mostly above about 10%;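 also: 100% = mean of DMSO negative control wells on the same plate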); settings: P. berghei liver stage in HepG2, luciferase luminescence, concentration not given here; parasite load remaining: stronger effect = lower value; viability: measured here: HepG2 viability without parasites
[3] = Wnt pathway potentiators raising nuclear beta-catenin – imaging, WNT3A-conditioned medium, mouse C2C12, NPC library, primary screen (AID 1117326; in the data active = nuclear beta-catenin stimulation mostly above about 4.2%, no sharp cut-off; inactive = mostly below about 10%; also: reference of the scale not given here); settings: stronger effect = higher value
[4] = stimulators of insulin release from INS-1E, primary screen, cell-based, 5 mM glucose, NPC library (AID 1117329); settings: rat INS-1E insulin secretion, at 10 µM, stronger effect = higher value; also: reference of the scale not given here
[5] = growth inhibition of GSK3B-pretreated HCT116 cells – cell-based, CellTiter-Glo, 0.2 to 20 µM (AID 1117336;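 active = compounds lowering colon cancer cell viability after pretreatment blocking the GSK3B kinase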); settings: HCT116 viability after GSK3B inhibitor, at 20 µM, stronger effect = higher value
[6] = inhibition of endothelial tube formation, primary screen, imaging, VEGF stimulated, CD31 staining, tube area, NPC library (AID 1117340;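 active = compound that reduces growth-factor-driven endothelial tube area in a mixed cell culture, no cutoff stated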); settings: VEGF-stimulated ADSC/ECFC co-culture, at 10 µM, stronger effect = higher value
[7] = GLP1 release stimulators, primary, NCI-H716, NPC library (AID 1117341;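 active = compound raises GLP1 secretion from the human gut endocrine cells, with no numeric limit stated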; also: reference of the scale not given here); settings: NCI-H716 cells, at 10 µM, stronger effect = higher value
[8] = HCT116 colon cancer cell growth inhibition, primary screen, CellTiter-Glo luminescence, NPC library (AID 1117342;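 active = compounds that lower survival of HCT116 colon cancer cells in the luminescence readout, no numeric limit stated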); settings: at 20 µM (top of the series)
[9] = reduced SW480 viability measured with CellTiter-Glo, NPC library, primary (AID 1117343;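 active = compounds that lower viability of the colon cancer cells in the luminescence readout, with no numeric limit stated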); settings: CellTiter-Glo luminescence; at 20 µM (top of the series)
[10] = NPC library primary testing for decreased DLD-1 cell viability via CellTiter-Glo (AID 1117346;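 active = compounds that lower survival of DLD-1 colon cancer cells in the luminescence readout, no cutoff given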); settings: DLD-1 viability, CellTiter-Glo luminescence; at 20 µM (top of the series)
[11] = viability loss with induced miR-34 in A549 – imaging, A549 dox-inducible miR-34, nuclei and caspase counts, primary screen (AID 1347080;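 active = compounds whose cell count with miR-34 switched on is under 0.7 times the count with it off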); settings: A549 miR-34 inducible, Hoechst nuclei count, 48 h
[12] = MELAS cybrid and Rieske KO viability enhancers – cell-based, MELAS cybrids, Rieske KO mouse fibroblasts, CellTiter-Glo, primary screen (AID 1508586;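 active = mean z-score across replicates of 1.96 or higher in either the MELAS or the Rieske mutant cell line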;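 also: z relative to plate mean and SD of compound and empty wells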); settings: low glucose
[13] = galactose survival enhancers in mitochondrial complex I cybrids – cell-based, galactose medium, ATP luminescence, primary screen (AID 1645843;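 active = z-score of at least 1.8 in each of two replicates, scored against plate mean and spread of sample wells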;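 also: positive z means more ATP and so rescue of galactose-driven cybrid death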); settings: complex I mutant cybrid cells, 72 h, stronger effect = higher value
[14] = target: NAD(+) hydrolase SARM1 (Homo sapiens) (UniProt Q6SZW1); assay: blocking NAD cleavage by SARM1 SAM-TIR – cell lysate, NAD-Glo luminescence (AID 1508614;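 active = compound whose remaining NAD level is above about 45 nM, limit read from the data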;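 also: higher remaining NAD means stronger inhibition of SARM1 NADase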); settings: SAM-TIR HEK293T lysate NADase, at 1 µM, stronger effect = higher value
Sequence of NAD(+) hydrolase SARM1 (Homo sapiens) (Q6SZW1 whole entry, looked up): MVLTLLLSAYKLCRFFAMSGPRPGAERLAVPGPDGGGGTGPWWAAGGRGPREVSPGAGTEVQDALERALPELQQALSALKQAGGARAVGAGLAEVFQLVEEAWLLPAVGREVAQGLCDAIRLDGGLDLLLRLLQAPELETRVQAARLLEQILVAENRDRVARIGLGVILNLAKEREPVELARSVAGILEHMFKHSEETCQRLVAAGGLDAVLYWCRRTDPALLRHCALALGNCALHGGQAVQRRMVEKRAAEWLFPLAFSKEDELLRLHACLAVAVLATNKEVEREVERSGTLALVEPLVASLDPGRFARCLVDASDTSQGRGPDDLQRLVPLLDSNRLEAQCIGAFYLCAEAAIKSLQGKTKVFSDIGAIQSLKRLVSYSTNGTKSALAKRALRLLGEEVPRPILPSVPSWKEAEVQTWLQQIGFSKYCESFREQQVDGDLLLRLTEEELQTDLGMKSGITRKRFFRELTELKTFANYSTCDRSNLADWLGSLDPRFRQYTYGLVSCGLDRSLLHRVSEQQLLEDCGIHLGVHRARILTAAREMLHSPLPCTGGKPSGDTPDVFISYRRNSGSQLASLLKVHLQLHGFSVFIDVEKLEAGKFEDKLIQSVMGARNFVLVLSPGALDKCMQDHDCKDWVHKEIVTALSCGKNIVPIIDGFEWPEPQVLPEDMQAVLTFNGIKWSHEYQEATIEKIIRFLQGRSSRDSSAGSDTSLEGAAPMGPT

[15] = compounds altering circadian rhythm period length – cell-based, LOPAC library, luminescence reporter (AID 2774; call rule not given here;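 also: values are relative to mean of DMSO wells on each plate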); settings: circadian reporter cells, at 7 µM, actives lie on both sides
[16] = measured here: relative caspase fold change +Dox/-Dox
[17] = measured here: total cells with miR-34 induction, stronger effect = lower value
[18] = measured here: total cells without miR-34 induction
[19] = MELAS cybrid survival, CellTiter-Glo 48 h, stronger effect = higher value
[20] = Rieske KO mouse fibroblast survival, CellTiter-Glo 72 h

Compound: O=C(CCCN1CCC(n2c(=O)[nH]c3ccccc32)CC1)c1ccc(F)cc1
- survival [1]: 11.5 (inactive)
- parasite load remaining [2]: -5.69% (inactive) and 52.9% (inactive)
- viability [2]: 105% and 74.8%
- nuclear beta-catenin stimulation ([3]; at 10 µM): 4.7% (inactive)
- nuclear beta-catenin stimulation ([3]; stimulation, at 2 µM): 3%
- insulin secretion stimulation [4]: 0.7% (inactive)
- viability decrease [5]: -40.8% (inactive)
- tube area decrease [6]: 8% (inactive)
- GLP1 secretion stimulation [7]: 2.9% (inactive)
- inhibition of viability [8]: 19.9% (inactive)
- viability decrease (inhibition) [9]: 29.4% (inactive)
- viability decrease (inhibition) [10]: 2.6% (inactive)
- fold change ([11]; stronger effect = lower value): 0.825 (inactive)
- fold change [11, 16]: 1.64
- cell count [11, 17]: 7580
- cell count [11, 18]: 9190
- z-score [12, 19]: 0.0917 (inactive)
- z-score [12, 20]: -0.147

Compound: CCC(C(N)=O)N1CCCC1=O (stereo unspecified)
- nuclear beta-catenin stimulation ([3]; at 10 µM): -0.1% (inactive)
- nuclear beta-catenin stimulation ([3]; stimulation, at 2 µM): -0.2%
- insulin secretion stimulation [4]: 1.4% (inactive)
- viability decrease [5]: -0.8% (inactive)
- tube area decrease [6]: -18.3% (inactive)
- GLP1 secretion stimulation [7]: 0.6% (inactive)
- inhibition of viability [8]: -4.9% (inactive)
- viability decrease (inhibition) [9]: -0.6% (inactive)
- viability decrease (inhibition) [10]: -1.1% (inactive)
- fold change ([11]; stronger effect = lower value): 0.925 (inactive) and 0.884 (inactive)
- fold change [11, 16]: 1.53 and 10.7
- cell count [11, 17]: 9780 and 8770
- cell count [11, 18]: 10600 and 9920
- z-score [12, 19]: 2 (active)
- z-score [12, 20]: 0.478
- z-score [13]: 0.645 (inactive)

Compound: C[C@@H]1CN(C2CCC(C#N)(c3ccc(F)cc3)CC2)CC[C@]1(C(=O)O)c1ccccc1 (stereo partly specified)
- survival [1]: 4.42 (inactive)
- parasite load remaining [2]: 126% (inactive)
- viability [2]: 76.2%
- nuclear beta-catenin stimulation ([3]; at 10 µM): 0% (inactive)
- nuclear beta-catenin stimulation ([3]; stimulation, at 2 µM): 0.4%
- insulin secretion stimulation [4]: -1.7% (inactive)
- viability decrease [5]: 18.6% (inactive)
- tube area decrease [6]: 9.6% (inactive)
- GLP1 secretion stimulation [7]: 1.1% (inactive)
- inhibition of viability [8]: 15.3% (inactive)
- viability decrease (inhibition) [9]: 33.5% (inactive)
- viability decrease (inhibition) [10]: 30.7% (inactive)
- fold change ([11]; stronger effect = lower value): 0.976 (inactive)
- fold change [11, 16]: 0.701
- cell count [11, 17]: 9400
- cell count [11, 18]: 9630
- z-score [12, 19]: -1.75 (inactive)
- z-score [12, 20]: -1.19

Compound: CC(C)(O)C(Cl)(Cl)Cl
- nuclear beta-catenin stimulation ([3]; at 10 µM): -0.2% (inactive)
- nuclear beta-catenin stimulation ([3]; stimulation, at 2 µM): 0.8%
- insulin secretion stimulation [4]: -2.2% (inactive)
- viability decrease [5]: -5.6% (inactive)
- tube area decrease [6]: 1.4% (inactive)
- GLP1 secretion stimulation [7]: 1.1% (inactive)
- inhibition of viability [8]: 4.4% (inactive)
- viability decrease (inhibition) [9]: 14% (inactive)
- viability decrease (inhibition) [10]: 6.7% (inactive)
- fold change ([11]; stronger effect = lower value): 0.973 (inactive)
- fold change [11, 16]: 0.817
- cell count [11, 17]: 7820
- cell count [11, 18]: 8030
- remaining NAD [14]: 10 nM (inactive)

Compound: Clc1cccc(N2CCNCC2)c1
- period change [15]: 0.065 h (inactive)
- nuclear beta-catenin stimulation ([3]; at 10 µM): 1% (inactive)
- nuclear beta-catenin stimulation ([3]; stimulation, at 2 µM): 0.1%
- insulin secretion stimulation [4]: 3.9% (inactive)
- viability decrease [5]: 15% (inactive)
- tube area decrease [6]: 3.3% (inactive)
- GLP1 secretion stimulation [7]: 6.5% (inactive)
- inhibition of viability [8]: 10.8% (inactive)
- viability decrease (inhibition) [9]: 68.5% (active)
- viability decrease (inhibition) [10]: 26.4% (inactive)
